Measurements published in ChEMBL document CHEMBL3988442, “University of Dundee, Small-Polar-MMV Screening Library” (2021).
The campaign covered roughly 48,000 compounds. About 13,000 (27%) showed an effect of 50% or more. The list shows a part of the results.

test system: Wolbachia pipientis; assay: Anti-Wolbachia Cell-Based Screen; type: functional; set-up: scale not given: in the data most compounds retested in dose-response had high values; settings: 5 µM

Compound | Percent Effect [%]
COCCN1CCC(CN(C)c2ncnc3c2c(C)nn3C)C1 (configuration not stated) | -22.39
COc1c(F)cccc1C(=O)NC(C)c1cnn(C)c1 (configuration not stated) | 2.584
Cc1nc(CN2CC[C@H]3[C@H]2CCN3c2nncs2)cs1.O=C(O)C(F)(F)F.O=C(O)C(F)(F)F | 10.04
CC1c2ccsc2CCN1Cc1cc2c(cc1O)OCO2 (configuration not stated) | 137.7
CCN1CCN(CC(O)c2cc(Cl)ccc2Cl)CC1 (configuration not stated) | -3.784
CCc1cc(NCc2cc(CC(C)C)on2)n2nccc2n1 | -11.32
CN(C)CCNC(=O)[C@H]1C[C@@H]2CN(C(=O)NC3CCCC3)C[C@H]1O2.O=C(O)C(F)(F)F | 6.498
Cc1cnn(CC2CCCN2C(=O)c2sccc2C#N)c1 (configuration not stated) | -6.888
OCC(CO)Nc1ccc2ccc(Cl)c(Cl)c2n1 | 21.88
O=C(NS(=O)(=O)c1ccccc1)c1ccccc1F | -14.83
Cc1noc([C@]23COC[C@H]2CN(C(=O)Cc2ccsc2)C3)n1 | 110.7
CCc1nnsc1C(=O)N1CCCN(Cc2nccn2C)CC1 | -3.239
N#Cc1ccccc1N1CCCN(C(=O)CCc2nccs2)CC1 | 6.343
CCC(=O)N1CCC(n2cc(C(C)(C)O)nn2)CC1 | -6.105
COc1cc(NC(=O)N(C)C(C2CC2)C2CC2)ncn1 | -1.888
CNC(=O)c1noc(Cn2ncc3ccccc3c2=O)n1 | -3.773
CC1CCCN(Cc2ccc(CNC(=O)NCc3ccon3)cc2)C1 (configuration not stated) | -7.486
CCc1nc(C(=O)N2CCOCC2CC(=O)c2ccccc2)c[nH]1 (configuration not stated) | -17.76
Cl.Cl.c1csc(N2[C@H](Cn3cncn3)C[C@@H]3CNCC[C@@H]32)n1 | 3.496
Cc1nc(C)n(CC2CN(Cc3cccnc3)Cc3nccn3C2)n1.O=C(O)C(F)(F)F.O=C(O)C(F)(F)F (configuration not stated) | 6.866
Cc1ccc(N2CC[C@H]3O[C@@H](C(=O)N4CCCO4)CC[C@H]32)nn1.O=C(O)C(F)(F)F | 88.3
COCC1CN(Cc2ccc(C)s2)Cc2nnn(C)c21.O=C(O)C(F)(F)F (configuration not stated) | 106

Compound | Percent Effect [%]
O=C(NCC(O)c1ccc(F)cc1F)c1cccc(F)c1 (configuration not stated) | -1.094
COc1cc(C(=O)NCC2CC2)nc2c(C)cc(F)cc12 | 82.93
CCCC(O)CNc1cncc(Br)c1 (configuration not stated) | -5
Cn1c(NCC(=O)N2CCCC2)c(C#N)c(=O)n(C)c1=O | 6.318
O=C(O)C(=O)O.c1ccc2c(c1)SCCC2NCc1ccc(N2CCOCC2)cc1 (configuration not stated) | -0.4171
CCc1nccn1C1CCCN(C(=O)c2ccc(N(C)C)nn2)C1 (configuration not stated) | 8.431
CCc1nnc(CN2CCN(C(=O)c3ccccn3)CC2)o1 | -6.012
CCn1ccc(NC(=O)c2cc(C)on2)n1 | 120
Cc1ccnc(N2CCC(OCCN3CCCCC3)C2)n1 (configuration not stated) | 14.04
Cc1cc(C(=O)N2CCCC3(COCCN(c4ccccc4)C3)C2)[nH]n1 (configuration not stated) | -3.26
NC(=O)c1ccc(NC(=O)CCN2CCCC(N3CCCC3)C2)cc1 (configuration not stated) | -7.492
CCS(=O)(=O)N1Cc2nccn2CC(COc2cccnc2)C1 (configuration not stated) | -25.66
CCSc1ccccc1C(=O)N(CCOC)Cc1ccoc1 | 121.3
COc1ccsc1C(=O)NC1CCN(c2ccc(C#N)cc2)CC1 | -30.88
CC1=N[C@@]2(CC[C@@H]3CN(Cc4ccccc4C)C[C@@H]32)C(=O)N1CC1CC1.O=C(O)C(F)(F)F | 101.1
O=C(CCc1ccco1)N1CCCN(Cc2cscn2)CC1 | 110.3
CC(C)OCc1ccc(CNC(=O)NC2(CO)CCCC2)cc1 | 4.047
O=C(O)COc1ccc(CN2CCCC(Cc3cccnc3)C2)cc1 (configuration not stated) | 125.7
Cc1ncc2c(n1)CN(CCCc1nc3ccccc3o1)CC2 | -1.914
CC(=O)N1CCC2(CC1)CN(CC(C)C)CC21CCNC1=O.O=C(O)C(F)(F)F (configuration not stated) | -42.64
CCOc1ccc(N2CCCN=C2NC(=O)c2ccccc2C)cc1 | -3.123
O=C(Nc1cccc2c1CCCC2)c1cccc(CN2CC[C@H](O)C2)c1 | -13.79

Compound | Percent Effect [%]
Cc1cnn(CC2CN(Cc3nnc(C4CC4)o3)CCO2)c1 (configuration not stated) | -1.438
CC(C(=O)N1CCOCC1)n1cncn1 (configuration not stated) | 74.2
CN1Cc2ccccc2N(CC(O)C(F)(F)F)CCC1=O (configuration not stated) | 95.04
O=C(c1ccn(-c2cccc(F)c2)n1)N1CCN(CC2CC2)CC1 | 1.903
CC(=O)NCCCc1ncnn1-c1cccc(Cl)c1 | -6.102
CC(C)N(C(=O)c1ccnc(OCC(F)(F)F)c1)c1cccnc1 | -10.5
Cc1cnn(Cc2cc(F)ccc2F)c1NC(=O)C1CCOCC1 | -4.081
CCNC(=O)N1CCC(=Cc2ccccc2)CC1 | 6.266
Cn1cc(CN2CCc3onc(C(=O)N4CCCC4)c3C2)cn1.O=C(O)C(F)(F)F | 123
Cc1oc(-c2cccs2)nc1C(=O)N1CCCC1Cn1cccn1 (configuration not stated) | 103.5
Cc1ccc2c(n1)N(C)CCN(C(=O)NC1CC1)C2.O=C(O)C(F)(F)F | 4.586
CC(C)[C@H]1CN(Cc2ccncc2)C[C@@H]1NC(=O)C1(C#N)CCOCC1 | 101.3
Cn1c(CN2CCC(OCc3cccnc3)CC2)cc2ccccc21 | -15.6
CCc1nc(C)c(C(C)N(C)CCc2ccncc2)s1 (configuration not stated) | 1.512
Cc1cccc(C(=O)N2C[C@@H]3OCCN(c4ncccn4)[C@@H]3C2)n1.O=C(O)C(F)(F)F.O=C(O)C(F)(F)F | -4.674
COC1CN(CCO)S(=O)(=O)c2ccccc21 (configuration not stated) | 103.3
Cc1cc(Cn2cc(C#N)c(=O)c3ccccc32)no1 | 6.304
CN(Cc1nnnn1C1CC1)c1cccc2ccccc12 | -12.9
CCN(CC)c1ccc2ccc(C(=O)N3CCCCO3)cn12.O=C(O)C(F)(F)F | -8.466
Cn1cc(CN2C[C@@H]3COC[C@]3(C(=O)NCc3cccs3)C2)cn1 | 98.41
O=C(O)C(F)(F)F.O=C(O)C(F)(F)F.c1cc2c(cc1CN1C[C@@H]3COC[C@@H](N4CCCC4)[C@@H]3C1)OCO2 | 5.593
CS(=O)(=O)N1CCCCC12CCN(C(=O)c1ccccc1)C2 (configuration not stated) | -1.645

Compound | Percent Effect [%]
Cc1ncc2c(n1)CCCC2NC(=O)c1ccccc1C(=O)O (configuration not stated) | 116.6
CC(C)CC(NC(=O)C1=CCCC1)C(=O)N1CCC(CO)CC1 (configuration not stated) | 0.4021
CSc1ccc(C(=O)C2CCCN(C(=O)CCn3cncn3)C2)cc1 (configuration not stated) | 108
CC(NC(=O)NC1CCN(Cc2ccccc2)CC1)c1nncn1C (configuration not stated) | -0.6608
CC(=O)N1CCC(C(=O)N(C)[C@@H]2CCC[C@@H](N3CCCC3)[C@@H]2O)CC1 | -16.02
CCc1ccc(C(=O)N2C[C@@H]3COC[C@@H](C(=O)NC)[C@@H]3C2)cc1 | -16.14
Cc1cnn(CC2CN(c3ncnc4c3CCC4)CCO2)c1 (configuration not stated) | -34.52
Cc1cc(=O)n2nc(Oc3cccc(I)c3)sc2n1 | 98.58
CCc1nc(CN(C)C2CCN(Cc3cnc(C)cn3)C2)no1 (configuration not stated) | 5.773
O=C(CC1CCCCC1)N1C[C@H]2CC[C@@H]1CN(Cc1cccnc1)C2 | -16.08
CCn1cnnc1CNC(=O)N1CCN(c2cccc(OC)c2)CC1 | 2.392
CC(=O)Nc1nc(C(=O)N2CCCC(n3cncn3)C2)cs1 (configuration not stated) | 110.6
NCc1ccnc(Oc2ccccc2)c1 | 91.83
Cc1ccc(CNC(=O)CN2CCN(CC(O)c3ccco3)CC2)cc1.Cl.Cl (configuration not stated) | 0.6703
O=C(C1CN(CC2CCOCC2)CC12CCOCC2)N1CCCC1.O=C(O)C(F)(F)F (configuration not stated) | 0.226
Cc1cc(CS(=O)(=O)NC2CCCCC2)on1 | 4.481
O=C(O)C(F)(F)F.O=C(c1ccco1)N1C[C@H]2CCCN(CC3CCOCC3)[C@H]2C1 | -19.49
COC1CCN(S(=O)(=O)N2CCC3(CCCNC3=O)C2)CC1 (configuration not stated) | 4.322
CC(NC1(CNC(=O)C(C)(C)C#N)CCOCC1)c1ccccc1 (configuration not stated) | -5.654
CCN1CC[C@@]2(C(=O)N3CCOCC3)CCN(S(=O)(=O)CC)CC[C@@H]12.O=C(O)C(F)(F)F | -35.9
CO[C@H]1COC[C@@H]1NC(=O)C1(Oc2ccc(Cl)cc2)CCNCC1 | 6.112
